The whole screen tested about 370,000 compounds, of which about 5,400 (1.5%) were called active.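 How the source made its calls: active means activation above the mean of all tested compounds plus 3 SD (cut at about 5.5% in these data); inactive means the rest.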 Many of the other results were omitted from the sample, so actives are more common in it than they were.

From PubChem BioAssay AID652067 (The Scripps Research Institute Molecular Screening Center, 2013) come the findings set out here.

For the assay, the system named is DAF-12 nuclear receptor (Haemonchus contortus). Put plainly: H. contortus DAF-12 nuclear receptor activators, primary screen, cell-based, luminescence, HEK293, lit1-tk-luc reporter (AID 652067).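 Further: 100% = response to 3 µM Δ7-dafachronic acid high control.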 To be noted: HEK293 hcDAF-12 lit1-tk-luc reporter, at 6.8 µM, active compounds read high, 0% DMSO, 100% Δ7-dafachronic acid.
Consider `Cc1ccnc(NC(=O)Cn2ccc([N+](=O)[O-])n2)c1`, for which the activation was 0.29% (inactive).
The result for `CN(C)c1nc(N)nc(CSc2ccccn2)n1` reads 0.13% (inactive); that for `CN1C(=O)c2cc(NS(C)(=O)=O)ccc2OC[C@@H]2O[C@@H](CC(=O)NCc3ccc(-c4ccccc4)cc3)CC[C@H]21`, 0.33% (inactive).
The result for `N#Cc1ccc(OCCCN2CCC(C(O)(c3ccccc3)c3ccccc3)CC2)c(F)c1` reads -0.43% (inactive); that for `CCn1c(SCCC(C)C)nnc1-c1c[nH]c2ccccc12`, -1.13% (inactive); that for `Brc1ccccc1C1N=C(c2ccccc2)NO1` (stereo unspecified), 11% (active).
For the compound `CC1CC(C)CN(CCC(=O)Nc2ccc3c(c2)CCC3)C1` (stereo unspecified), the activation is 0.05% (inactive).
In the case of `CCCCN(CC)C(=O)c1ccccc1Oc1ccccc1`, the activation was -2.5% (inactive).
`CCCCNC(=O)OC(C)CNC(=O)OC` (stereo unspecified): the activation is -0.33% (inactive).
The same measure for `Cc1c(NC(=S)NCc2ccc(F)cc2)cccc1[N+](=O)[O-]`: -2.35% (inactive).
The result for `COc1ccccc1CCn1cnc(-c2ccccc2)c1C(C)C` reads 0.67% (inactive); that for `Cc1cc(Br)cn2c(Cc3ccccc3C(F)(F)F)c(-c3ccc(C#N)cc3)nc12`, 0.68% (inactive).
Turning to `COc1ccc(CSc2nnc(-c3cccc(C)c3)n2C)cc1`, the activation was -3.02% (inactive).
For `Cn1nc(-c2ccccc2)c(CSc2cccc(Cl)c2)c1Cl`, the activation was -1.8% (inactive).
Consider `CC(=O)c1ccc(NC(=O)Cn2c(=O)oc3ccccc32)cc1`, for which the activation was -1.53% (inactive).
Turning to `O=C(NCc1cccs1)C1CCN(S(=O)(=O)c2ccccc2[N+](=O)[O-])CC1`, the activation was -1.15% (inactive).
The same measure for `COc1ccc2cc(CCl)c(Cl)nc2c1`: -0.92% (inactive); for `CC(C)C(=O)Nc1ccc2c(c1)oc1ccccc12`: 6.7% (active).
Regarding `O=C(OC12CCCN(C1)/C(=C/c1cccnc1)C2)C1CCCC1` (stereo unspecified), the activation was -3.57% (inactive).
In the case of `O=S1(=O)c2c(NCc3ccco3)cccc2Oc2ccccc2CN1Cc1cn(Cc2cccc(C(F)(F)F)c2)nn1`, the activation was -2.46% (inactive).
The same measure for `C(=N\Nc1ccc2ccccc2n1)/c1ccc2c(c1)OCO2`: 7.26% (active); for `COc1ccc(C(C)(NC(C)=O)c2nc(-c3ccc(S(C)(=O)=O)cc3)cs2)cc1` (stereo unspecified): -1.14% (inactive); for `C=C1C(C(C)C)N(C)C2=NC(c3ccccc3)CC(=O)N12` (stereo unspecified): -1.26% (inactive).
Consider `O=C(Nc1nc2ccc(Cl)cc2s1)c1cc(-c2ccc(Cl)cc2)nc2ccccc12`, for which the activation was 4.5% (inactive).
With `COc1cccc(C(NC(C)=O)c2nc(-c3cnc4ccccc4c3)cs2)c1` (stereo unspecified), the activation was -2.08% (inactive).
With `COC(=O)C1(C)NC(c2ccccc2OC)C2C(=O)N(c3ccccc3)C(=O)C21` (stereo unspecified), the activation is -2.14% (inactive).
On to `Cc1cc(NS(=O)(=O)c2ccc(NC(=O)CSc3nnc(SCc4ccc(F)cc4)s3)cc2)nc(C)n1`, for which the activation was 0.88% (inactive).
The same measure for `COC(=O)[C@]1(Cc2ccccc2)NC=C(C(=O)c2ccccc2)[C@@H]1c1cccc(OC)c1`: -0.48% (inactive); for `Cc1ccc(Cn2cc(COC(=O)N(C)Cc3ccccc3)nn2)cc1`: -1.15% (inactive).
In the case of `Cc1ccc(-c2c3c(=O)n(C)c(=O)n(C)c3cn2-n2cnnc2)cc1`, the activation was 2.64% (inactive).
With `Cc1ccc(C)c(N2CCN(C(=O)CCc3nc(-c4cccc(C(F)(F)F)c4)no3)CC2)c1`, the activation was 6.2% (active).
The result for `CC(=O)Nc1ccc(C(=O)CSc2nc3ccc(C)cc3[nH]2)cc1` reads 4.98% (inactive).
For `CC(=O)Nc1ccc(OC[C@@H](O)CN2CCC(C(O)(c3ccccc3)c3ccccc3)CC2)cc1`, the activation is -1.17% (inactive).
Turning to `C#CCOc1ccccc1/C=C1/C(=O)ON=C1C`, the activation is 6.39% (active).
As for `COc1ccc(C#CCNCc2ccc(OC)cc2OC)cc1`, the activation is -3.08% (inactive).
Take `CC1CCCCN1CCCNC(=O)Cn1ncc2c([nH]c3ccccc32)c1=O` (stereo unspecified): the activation is 0.15% (inactive).
The same measure for `Nc1cc(=O)c2[nH]cnc2[nH]1`: -0.07% (inactive).
With `Cc1cc(NS(=O)(=O)c2ccc(NC(=O)CSc3nnc(-c4ccc(C(C)(C)C)cc4)n3Cc3ccco3)cc2)nc(C)n1`, the activation was -0.89% (inactive).
`COC(=O)C1=NN(c2ccccc2)C2C(=O)N(c3ccccc3OC)C(=O)C12` (stereo unspecified): the activation was 9.57% (active).
`Cc1cc(NC(=O)Nc2ccccc2[N+](=O)[O-])no1`: the activation is -0.4% (inactive).
Consider `O=C(NCc1ccc(F)cc1)C1CCN(C(=O)Nc2ccc(F)cc2)CC1`, for which the activation was -1.57% (inactive).
The same measure for `O=C(c1cc(-c2ccccc2O)on1)N1CCCC1`: 7.33% (active).
The same measure for `CCSC1(SCC)N=C(N)C2(C#N)C(c3ccccc3)NC(C)=CC12C#N` (stereo unspecified): -0.75% (inactive); for `COc1ccc2c(C(C)c3ccc(N)cc3)cn(C)c2c1` (stereo unspecified): -0.33% (inactive).
As for `O=C(NCc1cccnc1)c1nc(-c2cccs2)no1`, the activation was 5.95% (active).
The same measure for `COC(=O)c1c(NC(=O)c2ccc(S(=O)(=O)N3CCOCC3)cc2)sc2c1CCN(C(C)C)C2`: 2.7% (inactive).
With `COc1cc(SC)ccc1C(=O)Nc1nc(C)cs1`, the activation is -4.3% (inactive).
For `Cc1ccc(N/C=C/C(=O)c2ccccc2)cc1C`, the activation was 15% (active).
With `COc1ccc(CSc2nnc(SCC(=O)Nc3ccccc3C(F)(F)F)s2)cc1`, the activation was -0.61% (inactive).
`CCN(CC)CCn1c(/N=C/c2cc(Br)ccc2O)nc2ccccc21`: the activation is 6.13% (active).
The same measure for `CNc1ccc([N+](=O)[O-])cc1C(=O)O`: -0.16% (inactive); for `Cc1cccc(NS(=O)(=O)c2cccc(C(=O)NNC(=O)c3ccccc3O)c2)c1`: -2.63% (inactive).
As to `CC(C)CC(=O)Nc1ccc(Cc2ccncc2)cc1`, the activation is 0.36% (inactive).
Regarding `COc1ccccc1-c1ccc([C@@H]2C[C@H]3[C@H](CON3C)CN2S(=O)(=O)c2cc(Cl)cc(Cl)c2)cc1`, the activation is 1.1% (inactive).
For the compound `COC(=O)[C@H](CC(C)C)NS(=O)(=O)c1c(F)cccc1F`, the activation is 0.07% (inactive).
On to `COc1ccc(-c2c3c(=O)n(C)c(=O)n(C)c3cn2-c2cccc(OC)c2)cc1`, for which the activation is 7.44% (active).
